# From article PMC7862700, “An all-to-all approach to the identification of sequence-specific readers for epigenetic DNA modifications on cytosine”
# How the values were obtained:
# Assay in all cases: DAPPL (digital affinity profiling via proximity ligation, sequencing); 10 mM Tris-HCl pH 7.5, 50 mM NaCl, 1 mM DTT, 4% glycerol, room temperature, 30 min; GST-TFs on glutathione beads, 16-mer random dsDNA library, 0.1% formaldehyde crosslink after washing; high values mean tight binding
# FEV = target: T1, FEV (Homo sapiens, UniProt Q99581 1-238); conditions: protein: recombinant; tags: N-terminal GST; dsDNA, one strand shown
# T1 sequence: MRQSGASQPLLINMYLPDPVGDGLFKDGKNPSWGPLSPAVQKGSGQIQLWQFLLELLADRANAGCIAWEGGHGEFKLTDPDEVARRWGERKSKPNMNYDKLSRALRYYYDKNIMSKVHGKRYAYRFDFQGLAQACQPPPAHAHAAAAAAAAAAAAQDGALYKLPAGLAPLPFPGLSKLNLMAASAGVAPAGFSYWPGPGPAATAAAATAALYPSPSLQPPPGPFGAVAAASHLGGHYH
# Procedure, shortened: (§1)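 Human transcription factors were made in yeast as GST fusions, captured on glutathione beads and barcoded with DNA. With a tag-only sample included, the pool was incubated with 200 nmole of a random double-stranded 16-mer DNA library in Tris/NaCl/DTT/glycerol buffer at room temperature for 30 min, then crosslinked with 0.1% formaldehyde after washing, ligated by proximity, amplified and sequenced. For binding signal, each hexamer's read frequency for a factor is divided by its frequency for the tag-only sample.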
# ETV5 = ETV5 (Homo sapiens, UniProt P41161 1-510); conditions: protein: recombinant; tags: N-terminal GST; dsDNA, one strand shown
# Procedure, shortened: as §1
# HSF1 = HSF1 (Homo sapiens, UniProt Q00613 1-529); conditions: protein: recombinant; tags: N-terminal GST; chain copies: 3; dsDNA, one strand shown
# Procedure, shortened: as §1
# SPIC = target: T2, SPIC (Homo sapiens, UniProt Q8N5J4 1-248); conditions: protein: recombinant; tags: N-terminal GST; dsDNA, one strand shown
# T2 sequence: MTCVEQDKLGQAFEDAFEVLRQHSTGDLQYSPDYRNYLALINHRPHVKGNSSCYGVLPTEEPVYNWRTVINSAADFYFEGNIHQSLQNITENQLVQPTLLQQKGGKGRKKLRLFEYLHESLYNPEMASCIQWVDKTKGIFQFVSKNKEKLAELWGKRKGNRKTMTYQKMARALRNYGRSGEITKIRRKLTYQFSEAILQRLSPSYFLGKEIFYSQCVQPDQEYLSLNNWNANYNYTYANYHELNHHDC
# Procedure, shortened: as §1
# ELF4 = ELF4 (Homo sapiens, UniProt Q99607 1-663); conditions: protein: recombinant; tags: N-terminal GST; dsDNA, one strand shown
# Procedure, shortened: as §1
# ELK4 = target: T3, ELK4 (Homo sapiens, UniProt P28324-2 1-405); conditions: protein: recombinant; tags: N-terminal GST; dsDNA, one strand shown
# T3 sequence: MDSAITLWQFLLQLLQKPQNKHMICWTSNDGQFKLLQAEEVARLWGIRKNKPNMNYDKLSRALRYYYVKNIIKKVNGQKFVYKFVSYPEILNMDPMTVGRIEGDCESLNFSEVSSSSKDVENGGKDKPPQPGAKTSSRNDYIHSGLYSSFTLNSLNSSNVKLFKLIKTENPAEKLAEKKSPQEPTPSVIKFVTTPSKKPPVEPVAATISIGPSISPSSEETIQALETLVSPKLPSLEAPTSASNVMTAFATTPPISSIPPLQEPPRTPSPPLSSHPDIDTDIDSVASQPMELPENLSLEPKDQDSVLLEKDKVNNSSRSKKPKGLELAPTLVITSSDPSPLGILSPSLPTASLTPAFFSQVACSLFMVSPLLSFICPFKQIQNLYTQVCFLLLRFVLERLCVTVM
# Procedure, shortened: as §1
# ETV2 = target: T4, ETV2 (Homo sapiens, UniProt O00321 1-342); conditions: protein: recombinant; tags: N-terminal GST; dsDNA, one strand shown
# T4 sequence: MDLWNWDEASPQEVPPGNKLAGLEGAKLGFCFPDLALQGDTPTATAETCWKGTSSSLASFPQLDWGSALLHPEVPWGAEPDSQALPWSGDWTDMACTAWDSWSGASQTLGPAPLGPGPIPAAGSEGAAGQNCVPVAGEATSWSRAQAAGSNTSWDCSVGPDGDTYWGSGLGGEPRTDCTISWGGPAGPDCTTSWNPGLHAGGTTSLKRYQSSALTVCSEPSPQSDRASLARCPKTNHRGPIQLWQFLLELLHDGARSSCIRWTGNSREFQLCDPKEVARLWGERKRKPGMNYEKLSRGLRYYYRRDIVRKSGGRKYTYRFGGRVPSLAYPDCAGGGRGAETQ
# Procedure, shortened: as §1
# ELF3 = target: T5, ELF3 (Homo sapiens, UniProt P78545 1-371); conditions: protein: recombinant; tags: N-terminal GST; dsDNA, one strand shown
# T5 sequence: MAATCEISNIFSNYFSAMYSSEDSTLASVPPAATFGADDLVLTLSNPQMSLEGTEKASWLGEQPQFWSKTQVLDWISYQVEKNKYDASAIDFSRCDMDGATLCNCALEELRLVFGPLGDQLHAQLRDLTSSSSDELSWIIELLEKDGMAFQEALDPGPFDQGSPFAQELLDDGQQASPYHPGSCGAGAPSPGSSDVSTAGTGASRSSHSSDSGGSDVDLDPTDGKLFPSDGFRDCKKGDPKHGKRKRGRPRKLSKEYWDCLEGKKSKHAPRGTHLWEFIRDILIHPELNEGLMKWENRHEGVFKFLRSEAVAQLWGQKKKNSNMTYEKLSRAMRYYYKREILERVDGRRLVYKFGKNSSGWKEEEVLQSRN
# Procedure, shortened: as §1
# CRX = CRX (Homo sapiens, UniProt O43186 1-299); conditions: protein: recombinant; tags: N-terminal GST; dsDNA, one strand shown
# Procedure, shortened: as §1
# ETV1 = ETV1 (Homo sapiens, UniProt P50549 1-477); conditions: protein: recombinant; tags: N-terminal GST; dsDNA, one strand shown
# Procedure, shortened: as §1
# ERF = target: T6, ERF (Homo sapiens, UniProt P50548 1-548); conditions: protein: recombinant; tags: N-terminal GST; dsDNA, one strand shown
# T6 sequence: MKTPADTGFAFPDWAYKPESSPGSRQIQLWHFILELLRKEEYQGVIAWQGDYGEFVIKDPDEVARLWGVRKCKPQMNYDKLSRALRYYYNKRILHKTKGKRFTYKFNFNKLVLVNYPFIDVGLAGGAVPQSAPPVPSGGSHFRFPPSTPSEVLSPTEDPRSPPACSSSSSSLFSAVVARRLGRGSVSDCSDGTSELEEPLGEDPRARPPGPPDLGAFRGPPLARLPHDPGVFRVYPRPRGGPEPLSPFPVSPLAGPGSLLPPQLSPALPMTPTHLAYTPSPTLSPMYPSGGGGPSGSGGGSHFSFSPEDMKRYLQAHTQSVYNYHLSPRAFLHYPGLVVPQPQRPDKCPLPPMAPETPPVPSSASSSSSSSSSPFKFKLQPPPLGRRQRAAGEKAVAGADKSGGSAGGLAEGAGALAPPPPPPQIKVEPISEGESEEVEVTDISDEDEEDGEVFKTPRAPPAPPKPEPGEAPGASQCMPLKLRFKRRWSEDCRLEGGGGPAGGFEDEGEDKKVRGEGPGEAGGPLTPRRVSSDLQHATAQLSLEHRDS
# Procedure, shortened: as §1
# ETV3L = target: T7, ETV3L (Homo sapiens, UniProt Q6ZN32 1-361); conditions: protein: recombinant; tags: N-terminal GST; dsDNA, one strand shown
# T7 sequence: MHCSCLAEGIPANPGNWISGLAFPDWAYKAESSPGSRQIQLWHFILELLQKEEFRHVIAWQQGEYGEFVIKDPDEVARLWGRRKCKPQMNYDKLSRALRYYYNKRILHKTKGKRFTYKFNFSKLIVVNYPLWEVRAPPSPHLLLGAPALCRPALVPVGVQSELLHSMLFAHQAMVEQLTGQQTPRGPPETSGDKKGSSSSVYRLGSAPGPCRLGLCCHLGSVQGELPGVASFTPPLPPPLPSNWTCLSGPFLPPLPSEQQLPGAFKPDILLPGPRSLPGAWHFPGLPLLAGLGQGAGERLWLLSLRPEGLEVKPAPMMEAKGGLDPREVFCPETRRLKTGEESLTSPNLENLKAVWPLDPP
# Procedure, shortened: as §1
# ETS2 = target: T8, ETS2 (Homo sapiens, UniProt P15036 1-469); conditions: protein: recombinant; tags: N-terminal GST; dsDNA, one strand shown
# T8 sequence: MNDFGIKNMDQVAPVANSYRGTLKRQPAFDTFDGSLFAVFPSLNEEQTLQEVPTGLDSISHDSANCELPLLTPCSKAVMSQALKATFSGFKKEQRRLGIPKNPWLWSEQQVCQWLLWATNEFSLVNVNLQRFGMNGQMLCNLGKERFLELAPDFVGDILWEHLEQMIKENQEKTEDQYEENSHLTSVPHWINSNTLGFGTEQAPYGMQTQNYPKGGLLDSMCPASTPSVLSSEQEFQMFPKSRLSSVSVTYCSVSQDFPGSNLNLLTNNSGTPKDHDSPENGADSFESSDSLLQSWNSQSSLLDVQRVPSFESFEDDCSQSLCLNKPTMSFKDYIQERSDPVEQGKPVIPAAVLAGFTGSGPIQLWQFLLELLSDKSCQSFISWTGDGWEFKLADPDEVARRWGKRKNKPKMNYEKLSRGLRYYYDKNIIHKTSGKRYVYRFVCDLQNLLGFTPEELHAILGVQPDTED
# Procedure, shortened: as §1
# SPDEF = target: T9, SPDEF (Homo sapiens, UniProt O95238 1-335); conditions: protein: recombinant; tags: N-terminal GST; dsDNA, one strand shown
# T9 sequence: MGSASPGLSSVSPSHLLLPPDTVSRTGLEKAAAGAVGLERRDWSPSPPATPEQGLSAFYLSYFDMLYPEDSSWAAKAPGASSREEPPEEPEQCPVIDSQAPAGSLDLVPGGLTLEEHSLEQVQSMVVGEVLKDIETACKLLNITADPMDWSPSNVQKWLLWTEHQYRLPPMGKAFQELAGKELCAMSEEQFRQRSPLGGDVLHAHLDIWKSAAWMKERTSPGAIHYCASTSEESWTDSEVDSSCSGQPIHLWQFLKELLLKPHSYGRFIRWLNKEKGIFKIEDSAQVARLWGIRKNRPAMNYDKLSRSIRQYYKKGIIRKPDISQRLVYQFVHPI
# Procedure, shortened: as §1
# ETV7 = target: T10, ETV7 (Homo sapiens, UniProt Q9Y603 1-341); conditions: protein: recombinant; tags: N-terminal GST; dsDNA, one strand shown
# T10 sequence: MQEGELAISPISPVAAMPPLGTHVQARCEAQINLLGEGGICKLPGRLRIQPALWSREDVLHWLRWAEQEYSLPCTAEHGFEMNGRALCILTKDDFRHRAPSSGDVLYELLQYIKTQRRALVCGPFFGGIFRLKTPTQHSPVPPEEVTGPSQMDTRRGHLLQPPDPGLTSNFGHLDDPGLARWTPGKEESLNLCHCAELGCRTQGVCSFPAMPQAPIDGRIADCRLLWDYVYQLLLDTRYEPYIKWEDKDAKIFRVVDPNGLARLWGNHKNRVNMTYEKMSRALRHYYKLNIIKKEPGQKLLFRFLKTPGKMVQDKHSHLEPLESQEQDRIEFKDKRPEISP
# Procedure, shortened: as §1
# ELF5 = target: T11, ELF5 (Homo sapiens, UniProt Q9UKW6-2 1-255); conditions: protein: recombinant; tags: N-terminal GST; dsDNA, one strand shown
# T11 sequence: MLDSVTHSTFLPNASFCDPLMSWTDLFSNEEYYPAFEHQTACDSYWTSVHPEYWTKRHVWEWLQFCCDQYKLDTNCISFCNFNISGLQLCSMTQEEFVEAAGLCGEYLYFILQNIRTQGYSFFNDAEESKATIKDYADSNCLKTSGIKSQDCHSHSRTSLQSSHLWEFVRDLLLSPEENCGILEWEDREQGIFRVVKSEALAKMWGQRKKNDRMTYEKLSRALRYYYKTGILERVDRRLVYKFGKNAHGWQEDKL
# Procedure, shortened: as §1
# ETV3 = target: T12, ETV3 (Homo sapiens, UniProt P41162-2 1-143); conditions: protein: recombinant; tags: N-terminal GST; dsDNA, one strand shown
# T12 sequence: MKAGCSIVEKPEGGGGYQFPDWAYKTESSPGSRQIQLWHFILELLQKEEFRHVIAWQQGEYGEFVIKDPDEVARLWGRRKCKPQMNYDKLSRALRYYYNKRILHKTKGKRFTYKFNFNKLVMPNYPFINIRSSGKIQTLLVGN
# Procedure, shortened: as §1
# ETV6 = ETV6 (Homo sapiens, UniProt P41212 1-452); conditions: protein: recombinant; tags: N-terminal GST; dsDNA, one strand shown
# Procedure, shortened: as §1
# CRX, sequence (O43186 whole entry): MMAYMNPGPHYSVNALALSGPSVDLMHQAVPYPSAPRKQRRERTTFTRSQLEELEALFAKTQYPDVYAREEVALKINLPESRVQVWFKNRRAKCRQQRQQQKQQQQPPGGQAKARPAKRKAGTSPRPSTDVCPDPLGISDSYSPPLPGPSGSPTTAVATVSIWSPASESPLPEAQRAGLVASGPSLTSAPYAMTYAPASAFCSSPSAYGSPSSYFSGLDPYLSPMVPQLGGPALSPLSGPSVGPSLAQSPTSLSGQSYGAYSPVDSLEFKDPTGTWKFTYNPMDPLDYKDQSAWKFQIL
# HSF1, sequence (Q00613 whole entry): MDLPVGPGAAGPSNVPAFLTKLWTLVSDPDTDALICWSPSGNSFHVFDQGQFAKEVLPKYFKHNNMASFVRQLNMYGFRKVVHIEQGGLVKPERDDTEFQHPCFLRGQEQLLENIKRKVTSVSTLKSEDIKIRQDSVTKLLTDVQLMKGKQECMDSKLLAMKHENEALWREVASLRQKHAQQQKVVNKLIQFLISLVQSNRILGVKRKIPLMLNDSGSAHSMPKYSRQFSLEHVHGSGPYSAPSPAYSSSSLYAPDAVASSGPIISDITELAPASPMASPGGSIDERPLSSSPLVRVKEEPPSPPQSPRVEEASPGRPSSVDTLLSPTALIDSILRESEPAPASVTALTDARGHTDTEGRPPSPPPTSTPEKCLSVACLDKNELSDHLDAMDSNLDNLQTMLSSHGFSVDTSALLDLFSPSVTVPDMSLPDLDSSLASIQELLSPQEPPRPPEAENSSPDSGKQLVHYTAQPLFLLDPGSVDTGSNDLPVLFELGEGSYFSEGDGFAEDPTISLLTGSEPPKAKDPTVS
# ETV6, sequence (P41212 whole entry): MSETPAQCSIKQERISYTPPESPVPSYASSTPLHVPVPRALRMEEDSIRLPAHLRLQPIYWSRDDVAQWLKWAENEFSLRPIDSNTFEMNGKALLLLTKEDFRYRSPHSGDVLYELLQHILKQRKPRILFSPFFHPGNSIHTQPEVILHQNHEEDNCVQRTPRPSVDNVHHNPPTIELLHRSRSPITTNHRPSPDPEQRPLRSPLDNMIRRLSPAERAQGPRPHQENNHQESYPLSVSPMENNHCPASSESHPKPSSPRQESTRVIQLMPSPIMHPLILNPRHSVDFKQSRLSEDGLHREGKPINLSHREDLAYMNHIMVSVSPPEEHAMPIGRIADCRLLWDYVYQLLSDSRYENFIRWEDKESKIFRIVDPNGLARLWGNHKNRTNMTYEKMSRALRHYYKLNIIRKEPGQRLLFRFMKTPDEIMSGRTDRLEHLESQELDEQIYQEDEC
# ETV1, sequence (P50549 whole entry): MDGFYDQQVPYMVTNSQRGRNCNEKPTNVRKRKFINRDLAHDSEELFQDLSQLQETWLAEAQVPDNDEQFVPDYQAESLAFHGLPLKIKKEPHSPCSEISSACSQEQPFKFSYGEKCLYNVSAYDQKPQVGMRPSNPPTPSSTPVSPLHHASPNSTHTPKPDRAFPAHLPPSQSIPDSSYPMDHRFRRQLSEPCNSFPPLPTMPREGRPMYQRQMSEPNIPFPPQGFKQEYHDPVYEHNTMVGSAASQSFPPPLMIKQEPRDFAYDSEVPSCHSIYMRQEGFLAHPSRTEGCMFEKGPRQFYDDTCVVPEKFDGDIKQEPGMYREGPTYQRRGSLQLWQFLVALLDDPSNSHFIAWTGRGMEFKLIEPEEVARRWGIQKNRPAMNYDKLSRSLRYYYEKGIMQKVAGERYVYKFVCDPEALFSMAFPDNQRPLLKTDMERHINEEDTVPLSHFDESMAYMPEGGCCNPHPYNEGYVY
# ETV5, sequence (P41161 whole entry): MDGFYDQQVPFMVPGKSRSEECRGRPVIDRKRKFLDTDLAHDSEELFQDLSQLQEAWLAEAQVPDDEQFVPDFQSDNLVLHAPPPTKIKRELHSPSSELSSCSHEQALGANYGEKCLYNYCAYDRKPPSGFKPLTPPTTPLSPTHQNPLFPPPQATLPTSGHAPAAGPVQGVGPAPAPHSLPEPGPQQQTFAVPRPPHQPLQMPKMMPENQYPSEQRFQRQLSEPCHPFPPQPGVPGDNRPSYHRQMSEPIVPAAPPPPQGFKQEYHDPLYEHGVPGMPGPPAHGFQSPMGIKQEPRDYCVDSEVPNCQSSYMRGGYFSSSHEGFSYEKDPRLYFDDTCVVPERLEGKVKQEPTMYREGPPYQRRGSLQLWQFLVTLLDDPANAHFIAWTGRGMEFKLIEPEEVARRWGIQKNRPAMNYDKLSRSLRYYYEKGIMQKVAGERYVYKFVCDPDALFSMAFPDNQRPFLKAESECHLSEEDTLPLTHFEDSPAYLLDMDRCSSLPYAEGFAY
# ELF4, sequence (Q99607 whole entry): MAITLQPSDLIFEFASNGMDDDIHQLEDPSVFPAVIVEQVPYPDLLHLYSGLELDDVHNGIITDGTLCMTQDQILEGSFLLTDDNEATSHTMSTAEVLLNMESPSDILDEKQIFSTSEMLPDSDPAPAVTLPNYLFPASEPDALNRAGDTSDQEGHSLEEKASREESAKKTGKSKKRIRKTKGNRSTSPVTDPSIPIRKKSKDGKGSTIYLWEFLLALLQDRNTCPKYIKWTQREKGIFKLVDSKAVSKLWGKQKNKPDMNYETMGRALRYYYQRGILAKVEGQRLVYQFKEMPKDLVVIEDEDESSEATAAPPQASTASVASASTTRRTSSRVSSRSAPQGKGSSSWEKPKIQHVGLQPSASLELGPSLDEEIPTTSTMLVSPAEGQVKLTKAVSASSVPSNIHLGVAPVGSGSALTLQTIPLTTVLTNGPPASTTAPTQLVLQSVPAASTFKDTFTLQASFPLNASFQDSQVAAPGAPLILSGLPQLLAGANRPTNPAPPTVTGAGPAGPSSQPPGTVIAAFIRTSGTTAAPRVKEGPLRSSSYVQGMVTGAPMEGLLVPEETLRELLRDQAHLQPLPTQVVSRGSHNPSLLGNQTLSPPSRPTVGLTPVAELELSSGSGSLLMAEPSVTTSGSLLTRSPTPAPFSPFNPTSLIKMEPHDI
sequence,measurement,setting,value
GTATTA,binding signal,FEV,"1.09 fold enrichment (6-mer frequency, TF over GST control)"
same,binding signal,ETV5,"1.14 fold enrichment (6-mer frequency, TF over GST control)"
same,binding signal,HSF1,"1.62 fold enrichment (6-mer frequency, TF over GST control)"
same,binding signal,SPIC,"1.04 fold enrichment (6-mer frequency, TF over GST control)"
same,binding signal,ELF4,"1.08 fold enrichment (6-mer frequency, TF over GST control)"
same,binding signal,ELK4,"1.14 fold enrichment (6-mer frequency, TF over GST control)"
same,binding signal,ETV2,"1.2 fold enrichment (6-mer frequency, TF over GST control)"
same,binding signal,ELF3,"1.09 fold enrichment (6-mer frequency, TF over GST control)"
same,binding signal,CRX,"2.49 fold enrichment (6-mer frequency, TF over GST control)"
same,binding signal,ETV1,"1.13 fold enrichment (6-mer frequency, TF over GST control)"
same,binding signal,ERF,"1.24 fold enrichment (6-mer frequency, TF over GST control)"
same,binding signal,ETV3L,"1.04 fold enrichment (6-mer frequency, TF over GST control)"
same,binding signal,ETS2,"1.07 fold enrichment (6-mer frequency, TF over GST control)"
same,binding signal,SPDEF,"1.17 fold enrichment (6-mer frequency, TF over GST control)"
same,binding signal,ETV7,"1.05 fold enrichment (6-mer frequency, TF over GST control)"
same,binding signal,ELF5,"1.02 fold enrichment (6-mer frequency, TF over GST control)"
same,binding signal,ETV3,"1.14 fold enrichment (6-mer frequency, TF over GST control)"
same,binding signal,ETV6,"1.16 fold enrichment (6-mer frequency, TF over GST control)"
